The text below walks through data of PubChem BioAssay.

Assay [1] is described as follows: binders of probe aFSTL3 on microarray, primary screen, stem cell growth factor project, biochemical, small-molecule microarray, fluorescence 635/667 (AID 1064).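 Note: measures binding of the biotinylated anti-FSTL3 antibody to printed compounds.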 Particulars: higher = more signal.
A short description of assay [2]: binders from COS7 lysate, DM2A8 probe, primary screen, torsin A project, cell lysate, small-molecule microarray, fluorescence 635/667 (AID 1065). Particulars: higher = more signal, COS7 lysate expressing mutant human TOR1A.
Assay [3] in a line: binders of probe aFGF2 on microarray, primary screen, stem cell growth factor project, biochemical, small-molecule microarray, fluorescence 635/667 (AID 1067).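 Note: measures binding of biotinylated aFGF2 protein to printed compounds on slides; z-score merges feature fluorescence and signal-to-noise across triplicate slides.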 Particulars: higher = more signal.
Assay [4] in a line: binders of probe aFGF10 on microarray, primary screen, stem cell growth factor project, biochemical, small-molecule microarray, fluorescence 635/667 (AID 1071).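 Note: score merges 667 nm spot intensity and signal to noise from triplicate slides.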 Particulars: higher = more signal.
For assay [5], the target named is Neurogenic locus notch homolog protein 2 (Homo sapiens) (UniProt Q04721). The experiment in a line: Notch2 binders on small-molecule microarrays, primary screen, biochemical, small-molecule microarray, 635 nm fluorescence, stem cell growth factors (AID 1073). Particulars: Notch2 binding, higher = more signal.
Sequence of Neurogenic locus notch homolog protein 2 (Homo sapiens) (Q04721 whole entry, looked up, canonical isoform): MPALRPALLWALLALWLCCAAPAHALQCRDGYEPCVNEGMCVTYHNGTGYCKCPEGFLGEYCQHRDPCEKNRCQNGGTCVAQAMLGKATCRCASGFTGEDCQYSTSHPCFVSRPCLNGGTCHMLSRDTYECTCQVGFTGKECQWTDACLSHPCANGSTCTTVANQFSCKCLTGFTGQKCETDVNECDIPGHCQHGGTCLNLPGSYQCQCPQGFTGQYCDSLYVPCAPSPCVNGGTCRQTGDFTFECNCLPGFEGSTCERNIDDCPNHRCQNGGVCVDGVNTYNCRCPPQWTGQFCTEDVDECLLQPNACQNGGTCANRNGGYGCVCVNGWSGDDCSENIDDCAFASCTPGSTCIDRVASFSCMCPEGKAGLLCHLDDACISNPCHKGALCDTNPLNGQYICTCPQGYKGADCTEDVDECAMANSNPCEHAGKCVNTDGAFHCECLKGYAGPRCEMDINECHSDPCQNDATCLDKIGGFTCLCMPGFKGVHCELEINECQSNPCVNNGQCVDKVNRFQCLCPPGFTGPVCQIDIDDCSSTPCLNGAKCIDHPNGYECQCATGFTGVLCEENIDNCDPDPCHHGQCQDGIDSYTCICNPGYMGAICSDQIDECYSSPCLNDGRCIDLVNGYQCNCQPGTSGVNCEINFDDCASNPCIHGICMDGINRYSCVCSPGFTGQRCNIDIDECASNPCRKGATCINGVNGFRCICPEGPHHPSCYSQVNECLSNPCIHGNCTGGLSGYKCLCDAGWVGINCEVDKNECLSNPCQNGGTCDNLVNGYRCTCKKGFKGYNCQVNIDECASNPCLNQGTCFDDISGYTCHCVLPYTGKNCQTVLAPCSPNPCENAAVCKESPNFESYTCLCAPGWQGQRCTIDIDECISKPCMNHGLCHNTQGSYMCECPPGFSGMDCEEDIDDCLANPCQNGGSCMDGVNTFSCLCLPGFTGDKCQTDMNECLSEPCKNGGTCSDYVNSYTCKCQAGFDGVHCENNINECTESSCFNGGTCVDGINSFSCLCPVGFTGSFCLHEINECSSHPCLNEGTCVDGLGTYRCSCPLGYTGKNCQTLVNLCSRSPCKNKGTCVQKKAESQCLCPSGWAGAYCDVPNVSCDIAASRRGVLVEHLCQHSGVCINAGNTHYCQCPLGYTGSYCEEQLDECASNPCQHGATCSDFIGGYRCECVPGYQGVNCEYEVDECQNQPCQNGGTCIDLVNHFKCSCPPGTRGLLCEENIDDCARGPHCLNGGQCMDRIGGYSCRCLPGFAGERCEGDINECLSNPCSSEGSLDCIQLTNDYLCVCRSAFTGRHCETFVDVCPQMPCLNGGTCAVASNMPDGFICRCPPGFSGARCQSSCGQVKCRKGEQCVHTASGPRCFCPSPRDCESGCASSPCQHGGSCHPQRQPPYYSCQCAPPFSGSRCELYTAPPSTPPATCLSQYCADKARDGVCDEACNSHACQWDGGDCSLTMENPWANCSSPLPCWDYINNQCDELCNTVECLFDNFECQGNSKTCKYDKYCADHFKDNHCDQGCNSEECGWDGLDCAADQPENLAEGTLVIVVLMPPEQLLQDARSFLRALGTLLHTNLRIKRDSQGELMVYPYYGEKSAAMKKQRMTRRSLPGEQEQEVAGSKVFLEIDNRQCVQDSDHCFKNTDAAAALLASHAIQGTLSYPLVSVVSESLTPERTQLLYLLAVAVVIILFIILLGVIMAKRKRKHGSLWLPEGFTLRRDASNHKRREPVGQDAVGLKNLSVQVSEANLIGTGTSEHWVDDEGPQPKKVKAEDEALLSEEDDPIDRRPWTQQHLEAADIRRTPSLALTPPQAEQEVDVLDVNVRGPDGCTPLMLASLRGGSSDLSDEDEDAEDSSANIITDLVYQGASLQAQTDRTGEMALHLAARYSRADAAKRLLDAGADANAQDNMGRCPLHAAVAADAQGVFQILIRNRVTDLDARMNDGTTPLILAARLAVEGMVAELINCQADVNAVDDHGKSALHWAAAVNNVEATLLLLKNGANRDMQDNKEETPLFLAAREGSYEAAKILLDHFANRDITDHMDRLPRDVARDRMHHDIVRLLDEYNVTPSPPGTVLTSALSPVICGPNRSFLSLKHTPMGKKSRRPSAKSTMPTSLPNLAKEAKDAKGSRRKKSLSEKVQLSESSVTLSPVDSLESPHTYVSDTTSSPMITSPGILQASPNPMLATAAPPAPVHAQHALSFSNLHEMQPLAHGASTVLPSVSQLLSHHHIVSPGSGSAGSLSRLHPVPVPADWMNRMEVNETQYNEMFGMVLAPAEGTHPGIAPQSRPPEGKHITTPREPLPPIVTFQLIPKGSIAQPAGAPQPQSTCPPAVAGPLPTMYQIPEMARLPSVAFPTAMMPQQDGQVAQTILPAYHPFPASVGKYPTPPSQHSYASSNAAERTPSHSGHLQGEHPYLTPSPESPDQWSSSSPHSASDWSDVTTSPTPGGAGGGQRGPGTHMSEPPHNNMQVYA
Assay [6] deals with Pro-neuregulin-1, membrane-bound isoform (Homo sapiens) (UniProt Q02297). Kind of assay: NRG1 binders on small-molecule microarrays, primary screen, psychiatric disease protein project, biochemical, small-molecule microarray, fluorescence 635/667 (AID 1075).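 Note: score combines 667 nm spot fluorescence with signal to noise.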 The conditions noted are these: NRG1 binding, 635 nm fluorescence, higher = more signal.
Sequence of Pro-neuregulin-1, membrane-bound isoform (Homo sapiens) (Q02297 whole entry, looked up, the tested form may be a part, canonical isoform): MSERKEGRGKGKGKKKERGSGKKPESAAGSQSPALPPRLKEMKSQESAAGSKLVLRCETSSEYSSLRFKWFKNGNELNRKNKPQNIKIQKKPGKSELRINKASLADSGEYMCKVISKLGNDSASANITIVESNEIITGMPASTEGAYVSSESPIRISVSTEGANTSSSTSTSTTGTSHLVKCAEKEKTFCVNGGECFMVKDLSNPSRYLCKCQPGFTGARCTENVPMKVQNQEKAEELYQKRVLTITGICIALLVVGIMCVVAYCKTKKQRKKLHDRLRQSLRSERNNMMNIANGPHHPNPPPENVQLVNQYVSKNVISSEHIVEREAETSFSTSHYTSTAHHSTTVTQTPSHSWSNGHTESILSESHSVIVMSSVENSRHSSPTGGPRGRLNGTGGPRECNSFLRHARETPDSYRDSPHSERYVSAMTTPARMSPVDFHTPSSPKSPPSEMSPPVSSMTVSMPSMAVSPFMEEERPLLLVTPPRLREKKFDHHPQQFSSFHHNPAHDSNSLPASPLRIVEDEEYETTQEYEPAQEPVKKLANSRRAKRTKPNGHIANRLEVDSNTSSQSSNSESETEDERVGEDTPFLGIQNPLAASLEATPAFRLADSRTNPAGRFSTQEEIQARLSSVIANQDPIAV
Assay [7] concerns Neuregulin-1 EGF-like domain. The experiment in a line: binders of neuregulin-1 EGF-like domain, primary screen, biochemical, small-molecule microarray, 635 nm fluorescence (AID 1081).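 Note: binding of the protein to compounds printed on small-molecule microarray slides.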 The conditions noted are these: small-molecule microarray binding, higher = more signal.
The nature of assay [8]: FRG1 promoter luciferase signal modulators, primary screen, FRG1 inhibition for FSHD, cell-based, C2C12 myotubes, firefly/Renilla luciferase, luminescence (AID 1084). The conditions noted are these: higher = more signal, called active from +8 up or from −8 down.
Assay [9] is described as follows: binders of probe aFST on microarray, primary screen, stem cell growth factor project, biochemical, small-molecule microarray, fluorescence 635/667 (AID 1086).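 Note: score merges 667 nm fluorescence with signal-to-noise of each printed compound spot.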 Particulars: higher = more signal.
Assay [10] in a line: binders of probe aHhip on microarray, primary screen, stem cell growth factor project, biochemical, small-molecule microarray, fluorescence 635/667 (AID 1087).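 Note: score merges spot fluorescence at 667nm with spot signal to noise ratio.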 The conditions noted are these: higher = more signal.
Assay [11] concerns PRMT1 (protein arginine N-methyltransferase 1). The experiment in a line: PRMT1 binders on small-molecule microarrays, primary screen, biochemical, small-molecule microarray, 635 nm fluorescence (AID 1088).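 Note: binding of Prmt1 protein to compounds spotted on small-molecule microarray slides.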 Particulars: small-molecule microarray binding, higher = more signal.
Assay [12] can be described thus: yeast growth modulation, basal conditions, primary screen, YJM789 clinical isolate, OD600, 24 h (AID 1089).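 Note: growth of clinical yeast isolate S. cerevisiae YJM 789 seeded 1000 cells per well; test concentration not given here.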 The conditions noted are these: S. cerevisiae YJM789 growth, higher = more signal, called active from +8 up or from −8 down.
The nature of assay [13]: fission yeast growth modulation, primary screen, strain 972, OD600, 24 h, no modulator (AID 1090).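 Note: basal condition with compound alone and no growth modifier present; test concentration not given here.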 The conditions noted are these: S. pombe 972 growth, higher = more signal, called active from +8 up or from −8 down.
A short description of assay [14]: S. cerevisiae growth modulation with rapamycin, primary screen, strain BY4716, OD600, 96 h (AID 1091). Note: test concentration not given here. Particulars: higher = more signal, called active from +8 up or from −8 down.
Assay [15] addresses Torsin-1A-interacting protein 2 (Homo sapiens) (UniProt Q8NFQ8). Kind of assay: LULL1 binders on small-molecule microarray, primary screen, cell lysate, human LULL1 lysate, 635/667 nm fluorescence (AID 1092).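 Note: probe is lysate of COS7 cells overexpressing human LULL1; score merges per-feature 667 nm fluorescence with signal-to-noise.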 The conditions noted are these: hLULL1 lysate binding, 635 nm fluorescence, higher = more signal.
Assay [16] is described as follows: E. coli growth modulation, two-sided OD650, primary screen, E. coli filamentation project, strain DRC41, 24 h (AID 1093).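 Note: MC1000 strain lacking acrAB efflux and sulA so SOS filamentation is blocked; test concentration not given here.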 Particulars: OD650, 24 h, higher = more signal, called active from +8 up or from −8 down.
The nature of assay [17]: small-molecule microarray binders of probe aLefty2, primary screen, biochemical, biotinylated probe, 635/667 nm fluorescence (AID 1094).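 Note: score merges spot fluorescence near 667 nm with spot signal-to-noise ratio.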 Particulars: higher = more signal.
Assay [18] deals with Noggin (protein binding on small-molecule microarray). The experiment in a line: Noggin binders on small-molecule microarray, primary screen, biochemical, 635/667 nm fluorescence (AID 1095).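 Note: score merges 667 nm feature fluorescence with signal to noise over triplicate slides.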 Particulars: 635 nm fluorescence, higher = more signal.
Assay [19] addresses Neurogenic locus notch homolog protein 3 (Homo sapiens) (UniProt Q9UM47). Kind of assay: NOTCH3 binders on small-molecule microarray, primary screen, biochemical, 635/667 nm fluorescence (AID 1096). The conditions noted are these: NOTCH3 binding, 635 nm fluorescence, higher = more signal.
Assay [20] in a line: small-molecule microarray binders of probe aEGFR, primary screen, biochemical, biotinylated probe, 635/667 nm fluorescence (AID 1097).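 Note: probe is a biotinylated anti-EGFR antibody binding compounds printed on slides; score combines fluorescence near 667 nm and signal to noise of each spot.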 The conditions noted are these: higher = more signal.

Activity calls are given as the source filed them.

Sequence of Torsin-1A-interacting protein 2 (Homo sapiens) (Q8NFQ8 whole entry, looked up): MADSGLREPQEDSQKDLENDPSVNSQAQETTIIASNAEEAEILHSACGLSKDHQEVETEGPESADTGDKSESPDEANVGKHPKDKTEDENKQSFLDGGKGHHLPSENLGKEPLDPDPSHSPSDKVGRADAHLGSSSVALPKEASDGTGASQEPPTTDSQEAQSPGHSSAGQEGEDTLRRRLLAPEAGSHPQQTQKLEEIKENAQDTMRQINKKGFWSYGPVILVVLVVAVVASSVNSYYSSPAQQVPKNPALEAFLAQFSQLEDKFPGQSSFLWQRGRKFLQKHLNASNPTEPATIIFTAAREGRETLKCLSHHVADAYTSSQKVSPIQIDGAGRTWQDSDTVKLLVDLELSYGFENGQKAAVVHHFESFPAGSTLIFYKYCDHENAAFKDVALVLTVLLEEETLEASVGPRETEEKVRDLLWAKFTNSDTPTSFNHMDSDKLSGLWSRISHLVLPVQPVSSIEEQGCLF

For `CCOC(=O)C[C@H]1[C@H](OC(=O)c2ccccc2-c2ccccc2)[C@@H](NC(=O)c2ccccc2)c2cc(OCCCO)ccc2N1C(=O)Cc1ccc(OC)cc1`, the composite z-score is -0.205 in [1]; -0.0688 in assay [2]; -0.0569 in assay [3]; 0.149 in assay [4]; 0.585 in assay [5]; -0.323 in assay [6]. Further, the composite z-score in [7] was -0.191; in [9] it was -0.0579; in [10], -0.204; in assay [11] it was -0.175; in assay [15] it was 0.601; in assay [17], -0.0963. Also, the composite z-score in assay [18] is -0.0496; in assay [19] it was -0.196; in assay [20], -0.108. Besides, the z-score in [8] is 0.57 (inactive); in assay [12], -0.211 (inactive); in [13], -0.0183 (inactive); in assay [14] it was 0.452 (inactive); in [16], -0.922 (inactive).
As for `CCOC(=O)C1=CC[C@@H](c2ccc(N(CC)CC)cc2)N(S(=O)(=O)c2ccc(C)cc2)[C@H]1c1ccc([N+](=O)[O-])cc1`, the composite z-score in assay [1] is 0.709; in assay [2], -0.346; in [3], -0.0336; in assay [4], -0.865; in [5], -0.398; in assay [6], 0.722. Moreover, the composite z-score in assay [7] was 0.722; in [9] it was 0.0676; in assay [10] it was -0.0237; in [11] it was 0.554; in assay [15] it was 2.29; in [17] it was 0.415. Further, the composite z-score in assay [18] was -0.796; in assay [19], 0.206; in assay [20], -0.0688. For the same molecule, the z-score in assay [8] is -0.162 (inactive); in assay [12] it was -0.673 (inactive); in assay [13], 0.0534 (inactive); in [14] it was 2.76 (inactive); in [16] it was -0.532 (inactive).
For the molecule `CC(C)C[C@@H]1NC(=O)[C@@H]2C[C@H](C(=O)NCc3ccc(F)cc3)[C@H](c3ccc(O)cc3)N2C1=O`, the composite z-score was 0.454 in [1]; 0.0392 in assay [2]; -0.017 in assay [3]; 0.0187 in assay [4]; 0.245 in assay [5]; 0.346 in assay [6]. Moreover, the composite z-score in assay [7] is 1.16; in [9], -0.512; in [10], -0.201; in assay [11], 1.43; in assay [15], 2.96; in [17] it was 0.0137. Also, the composite z-score in assay [18] was 0.479; in [19], 0.365; in assay [20], -0.178. Moreover, the z-score in assay [8] is -0.331 (inactive); in assay [12], -0.472 (inactive); in [13] it was -0.352 (inactive); in assay [14], -0.427 (inactive); in assay [16], 0.549 (inactive).
Turning to `Cc1ccc(S[C@]2(C(=O)O)CC(=O)N(Cc3ccccc3C(F)(F)F)[C@@H]2c2ccc(CO)cc2)cc1`, the composite z-score in assay [1] is 0.405; in assay [2] it was -0.138; in [3], -0.172; in assay [4] it was -0.338; in assay [5], -1.11; in [6], -0.343. Moreover, the composite z-score in assay [7] was 0.508; in assay [9] it was -0.49; in assay [10] it was -0.374; in assay [11] it was 0.667; in assay [15], 1.87; in assay [17], -0.0732. Further, the figures for the composite z-score in [18], in assay [19] and in [20] were -1.06, -1.34 and -0.225, respectively. Besides, the z-score was -0.383 (inactive) in assay [8]; 0.517 (inactive) in assay [12]; 0.13 (inactive) in [13]; 0.124 (inactive) in [14]; 0.301 (inactive) in assay [16].
In the case of `C=CCC(OC(C)=O)[C@@H]1[C@@H](N(Cc2ccc(-c3ccccc3)cc2)C(=O)c2cccc3ccccc23)c2cc(OCCCO)ccc2N1C(=O)c1ccc2ccccc2n1` (stereo not given in full), the composite z-score in assay [1] was -0.0204; in assay [2], 0.113; in assay [3] it was -0.102; in assay [4], -0.0251; in [5], 0.127; in [6], 0.152. Besides, the composite z-score in [7] is -0.669; in assay [9], 0.294; in assay [10], 0.0373; in assay [11] it was 0.171; in assay [15], 0.53; in assay [17], 0.0469. Besides, the composite z-score in assay [18] was -0.0394; in assay [19], 0.336; in assay [20] it was 0.045. The z-score in assay [8] was -1.45 (inactive); in assay [12], -0.288 (inactive); in [13], -0.283 (inactive); in assay [14], -0.291 (inactive); in assay [16], 0.488 (inactive).
